Reference: PubChem BioAssay (NCATS)
Unmarked numbers belong to inactive results. Inconclusive results are not listed. The source made the active and inactive calls. Unless noted, calls come from the whole dose curve; as a rule, active = well fitted curve in either direction with a large enough effect (not every such curve was filed as active); inconclusive = small, poorly fitted or top-dose-only effect, or another doubt; inactive = flat fitted curve, though single readings scatter.

What was measured:
[1] = AP1 Signaling Pathway (AID 357); conditions: ME-180 AP-1-bla reporter, EGF-induced, beta-lactamase ratio, 5 h; at 17.2 µM (top of the series) unless noted; note: % is set by controls: 0 for no effect and ±100 for the full control effect
How it was run: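 Titration-series screen for positive or negative modulators of EC50 EGF-induced signaling in ME-180 cells carrying an AP-1-driven beta-lactamase reporter. After 5 hours at 37 degrees Celsius, CCF4 460nm/530nm emission ratio gave %Activity; AC50 values derived.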

[2] = NFAT Signaling Pathway (AID 444); conditions: Jurkat NFAT-bla M1, carbachol, beta-lactamase ratio, 5 h; at 17.2 µM (top of the series) unless noted;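 note: carbachol stimulus at about its EC50 of 1 µM final; % is set by controls: 0 for no effect and ±100 for the full control effect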
How it was run: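 Jurkat cells carrying an NFAT-driven β-lactamase reporter and co-transfected muscarinic M1 receptor were treated with compound plus carbachol (1 uM final, an EC50 level) for 5 h at 37 °C. CCF4 loading followed for 1 h at RT; 460/530 nm ratio gave %activity.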

[3] = Stat Signaling Pathway (AID 446); conditions: ME-180 SIE beta-lactamase reporter, IL-6 stimulated, 5 h; at 17.2 µM (top of the series) unless noted;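 note: ME-180 cervical cancer cells given 40 pM IL-6 alongside compound; SIE-controlled beta-lactamase reporter measured as 460/530 nm FRET emission ratio; % is set by controls: 0 for no effect and ±100 for the full control effect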
How it was run: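 ME-180 cells carrying a SIE-driven beta-lactamase reporter are stimulated with 40 pM IL-6 for 5 h at 37C in the presence of compound. The 460/530 nm FRET substrate ratio is read after 2.5 h at RT. Data are normalised to 300 pM IL-6 and to 125 nM JAK inhibitor controls.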

[4] = target: Glucocorticoid receptor (Homo sapiens) (UniProt P04150); test: GR-GFP Redistribution (AID 450;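 active = compounds whose dose series gives a full or clear partial fitted curve of increased nuclear translocation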; note: potency is the fitted concentration of half-maximal effect); conditions: U2OS GR-GFP nuclear translocation, laser cytometry, 2 h; series mostly up to 20.6 µM
Sequence of Glucocorticoid receptor (Homo sapiens) (P04150 whole entry, looked up): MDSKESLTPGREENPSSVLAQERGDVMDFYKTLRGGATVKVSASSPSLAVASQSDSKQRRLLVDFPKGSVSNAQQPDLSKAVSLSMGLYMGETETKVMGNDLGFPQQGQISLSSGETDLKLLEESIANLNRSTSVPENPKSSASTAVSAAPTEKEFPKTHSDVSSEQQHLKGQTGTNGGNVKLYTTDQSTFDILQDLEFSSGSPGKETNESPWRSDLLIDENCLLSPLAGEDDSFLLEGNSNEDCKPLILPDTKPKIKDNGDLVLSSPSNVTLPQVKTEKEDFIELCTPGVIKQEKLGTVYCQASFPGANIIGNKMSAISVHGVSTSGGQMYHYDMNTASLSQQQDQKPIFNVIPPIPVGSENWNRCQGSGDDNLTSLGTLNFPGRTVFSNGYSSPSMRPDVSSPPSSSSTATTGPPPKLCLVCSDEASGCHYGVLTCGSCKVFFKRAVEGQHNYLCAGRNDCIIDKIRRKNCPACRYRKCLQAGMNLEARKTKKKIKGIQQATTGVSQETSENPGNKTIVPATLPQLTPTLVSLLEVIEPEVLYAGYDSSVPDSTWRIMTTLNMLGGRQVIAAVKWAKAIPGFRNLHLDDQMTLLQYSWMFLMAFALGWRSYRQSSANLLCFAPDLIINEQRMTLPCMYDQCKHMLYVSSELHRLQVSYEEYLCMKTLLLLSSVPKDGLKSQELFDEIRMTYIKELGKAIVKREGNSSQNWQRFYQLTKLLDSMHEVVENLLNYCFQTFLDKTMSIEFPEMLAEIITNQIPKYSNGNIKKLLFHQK

Compound | activity change, negative = inhibition [1] | activity change, negative = inhibition [2] | activity, negative = inhibition [3] | Potency [4] [µM]
CC(C)CC(C(=O)O)C(C)CC(=O)Nc1ccn(-c2ccccc2)n1 (configuration not stated) | -9.05% | 6.76% | 7.28% | > 20.6
NS(=O)(=O)c1cc2c(cc1Cl)NC(C1C[C@H]3C=C[C@@H]1C3)NS2(=O)=O (some centres not stated) | 4.88% | -20.1% | -0.0433% | > 20.6
Cn1cc(Cl)nc1C(O)c1ccccc1 (configuration not stated) | 2.37% | -2.26% | 6.92% | > 20.6
Cc1nc(-c2coc3cc(OCC(=O)O)ccc3c2=O)cs1 | 7.54% | -2.11% | 3.59% | > 20.6
CN1c2ccccc2N(C)C1c1c(O)ccc2ccccc12 | -1.37% | -27.9% | -4.67% | > 20.6
Nc1nnc(CSc2ccc(Cl)cc2)s1 | 18.1% | -0.614% | 2.04% | > 20.6
CCCOc1cccc(-c2nnc(N)s2)c1 | -15.9% | -11.9% | -2.76% | > 20.6
CCOc1cccc(NC(=O)C2CC(=O)NC(=Nc3ccccc3)S2)c1 (configuration not stated) | -5.62% | 6.96% | -16.5% | > 20.6
N#Cc1c(-c2ccco2)cc(C2CC2)nc1N | -6.96% | 9.72% | -18.4% | > 20.6
COCCCN1C(=O)C(O)=C(C(=O)c2ccco2)C1c1ccc(Br)cc1 (configuration not stated) | -15.5% | 11.4% | -8.56% | > 20.6
O=C(O)C1CSCN1S(=O)(=O)c1cccc2nsnc12 (configuration not stated) | 1.17% | 4.31% | -1.2% | > 20.6
CCn1c(SCC(=O)NC2CCCCC2C)nnc1-c1ccc(OC)cc1 (configuration not stated) | -8.83% | 19.9% | -7.61% | > 20.6
CC1(C)CC(=O)C2=C(C1)N(CC1CCCO1)C(=O)C2(O)C(F)(F)F (configuration not stated) | 4.53% | 0.206% | 5.45% | > 20.6
COc1ccc(Cl)cc1N=Cc1c(O)cc(C)oc1=O | -3.56% | -6.83% | 5.26% | > 20.6
C=CCNc1nc(C)nc(OC)n1 | 8.25% | 13.9% | 4.41% | > 20.6
O=c1cc(NCc2ccccc2)nc2n1CCCS2 | 5.41% | 19% | -19.7% | > 20.6
COc1cccc(N2CCN(c3ncnc4c3[nH]c3ccc(F)cc34)CC2C)c1 (configuration not stated) | -121% (active) | -137% (active) | -104% (active) | > 20.6
COc1cc(C(=O)Nc2nccs2)cc(OC)c1OC | 12.8% | -2.54% | -9.15% | > 20.6
